In PubChem BioAssay AID1159580 (chemical genetic matrix, 2015):
Screen size: about 5,500 compounds; about 2,000 (36%) were called active. About 18% were inconclusive and are not listed. Cut-off read from the data, not from the text of the source: active = normalized growth mostly below about 0.91 (no sharp cut-off); inconclusive = no clear call, values can overlap the other calls; inactive = mostly above about 0.92. The list shows a part of the results.

Test: chemical genetic growth profiling, strain panel (AID 1159580);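 note: tested at 20 µM; growth read once vehicle control cultures reached saturation at 30 °C; 1 = growth at the plate median or of vehicle wells; lower values mean less growth of the strain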
Details: growth OD
[1] = S. cerevisiae deletion strains, locus YHR030C, strain SLT2, stronger effect = lower value
[2] = S. cerevisiae deletion strains, locus YJL187C, strain SWE1, stronger effect = lower value

Measured: normalized growth

C(=C(c1ccccc1)c1ccccc1)N1CCC1
inactive: S. cerevisiae deletion strains, locus YAL013W, strain DEP1, stronger effect = lower value 1 | S. cerevisiae deletion strains, locus YBR229C, strain ROT2, stronger effect = lower value 0.993 | S. cerevisiae deletion strains, locus YDL101C, strain DUN1, stronger effect = lower value 0.96 | S. cerevisiae deletion strains, locus YDL134C, strain PPH21, stronger effect = lower value 1.01 | S. cerevisiae deletion strains, locus YDR150W, strain NUM1, stronger effect = lower value 0.87 | S. cerevisiae deletion strains, locus YEL061C, strain CIN8, stronger effect = lower value 0.99 | S. cerevisiae deletion strains, locus YGR078C, strain PAC10, stronger effect = lower value 0.997 | S. cerevisiae deletion strains, locus YGR229C, strain SMI1, stronger effect = lower value 1 | [1] 0.972 | S. cerevisiae deletion strains, locus YHR087W, strain rtc3, stronger effect = lower value 0.984 | [2] 1 | S. cerevisiae deletion strains, locus YJR043C, strain POL32, stronger effect = lower value 1 | S. cerevisiae deletion strains, locus YJR075W, strain HOC1, stronger effect = lower value 0.984 | S. cerevisiae deletion strains, locus YLR039C, strain RIC1, stronger effect = lower value 1.01 | S. cerevisiae deletion strains, locus YLR058C, strain SHM2 (second series), stronger effect = lower value 0.998 | S. cerevisiae deletion strains, locus YLR085C, strain ARP6, stronger effect = lower value 0.998 | S. cerevisiae deletion strains, locus YLR262C, strain YPT6, stronger effect = lower value 1.02 | S. cerevisiae deletion strains, locus YML094W, strain GIM5, stronger effect = lower value 0.975 | S. cerevisiae deletion strains, locus YMR219W, strain ESC1, stronger effect = lower value 0.988 | S. cerevisiae deletion strains, locus YMR263W, strain SAP30, stronger effect = lower value 0.987 | S. cerevisiae deletion strains, locus YMR307W, strain GAS1, stronger effect = lower value 1.02 | S. cerevisiae deletion strains, locus YNL153C, strain GIM3, stronger effect = lower value 0.988 | S. cerevisiae deletion strains, locus YNL298W, strain CLA4 (second series), stronger effect = lower value 1 | S. cerevisiae deletion strains, locus YNL322C, strain KRE1, stronger effect = lower value 0.991 | S. cerevisiae deletion strains, locus YNR030W, strain Alg12, stronger effect = lower value 1.03 | S. cerevisiae deletion strains, locus YPL055C, strain LGE1, stronger effect = lower value 0.854 | S. cerevisiae deletion strains, locus YPL241C, strain CIN2, stronger effect = lower value 0.9 | S. cerevisiae deletion strains, locus YPR135W, strain CTF4, stronger effect = lower value 1.03 | S. cerevisiae strains, strain wild type, stronger effect = lower value 1.01

NC(=O)c1cccnc1
inactive: S. cerevisiae deletion strains, locus YAL021C, strain ccr4, stronger effect = lower value 0.969 | S. cerevisiae deletion strains, locus YAL026C, strain drs2, stronger effect = lower value 0.979 | S. cerevisiae deletion strains, locus YAL030W, strain snc1, stronger effect = lower value 0.958 | S. cerevisiae deletion strains, locus YBL061C, strain skt5, stronger effect = lower value 0.971 | S. cerevisiae deletion strains, locus YBR009C, strain hhf1, stronger effect = lower value 0.974 | S. cerevisiae deletion strains, locus YBR023C, strain chs3, stronger effect = lower value 0.98 | S. cerevisiae deletion strains, locus YBR171W, strain sec66, stronger effect = lower value 0.968 | S. cerevisiae deletion strains, locus YBR231C, strain swc5, stronger effect = lower value 0.995 | S. cerevisiae deletion strains, locus YBR279W, strain paf1, stronger effect = lower value 0.991 | S. cerevisiae deletion strains, locus YCL011C, strain gbp2, stronger effect = lower value 0.979 | S. cerevisiae deletion strains, locus YCL016C, strain dcc1, stronger effect = lower value 0.978 | S. cerevisiae deletion strains, locus YCL061C, strain MRC1, stronger effect = lower value 0.986 | S. cerevisiae deletion strains, locus YCL069W, strain vba3, stronger effect = lower value 0.986 | S. cerevisiae deletion strains, locus YCR088W, strain abp1, stronger effect = lower value 0.97 | S. cerevisiae deletion strains, locus YDL005C, strain med2, stronger effect = lower value 0.966 | S. cerevisiae deletion strains, locus YDL040C, strain nat1, stronger effect = lower value 0.992 | S. cerevisiae deletion strains, locus YDR001C, strain nth1, stronger effect = lower value 0.972 | S. cerevisiae deletion strains, locus YDR069C, strain doa4, stronger effect = lower value 0.972 | S. cerevisiae deletion strains, locus YDR137W, strain rgp1, stronger effect = lower value 0.994 | S. cerevisiae deletion strains, locus YDR159W, strain sac3, stronger effect = lower value 0.97 | S. cerevisiae deletion strains, locus YDR195W, strain ref2 0.996 | S. cerevisiae deletion strains, locus YDR297W, strain sur2, stronger effect = lower value 0.975 | S. cerevisiae deletion strains, locus YDR334W, strain swr1, stronger effect = lower value 0.928 | S. cerevisiae deletion strains, locus YDR335W, strain msn5, stronger effect = lower value 0.975 | S. cerevisiae deletion strains, locus YDR392W, strain spt3, stronger effect = lower value 0.985 | S. cerevisiae deletion strains, locus YEL003W, strain gim4, stronger effect = lower value 0.975 | S. cerevisiae deletion strains, locus YEL037C, strain rad23, stronger effect = lower value 0.987 | S. cerevisiae deletion strains, locus YEL061C, strain CIN8 (second series), stronger effect = lower value 0.983 | S. cerevisiae deletion strains, locus YER015W, strain faa2, stronger effect = lower value 0.992 | S. cerevisiae deletion strains, locus YER016W, strain bim1, stronger effect = lower value 0.981 | S. cerevisiae deletion strains, locus YER111C, strain swi4, stronger effect = lower value 0.985 | S. cerevisiae deletion strains, locus YER155C, strain BEM2 (second series), stronger effect = lower value 0.98 | S. cerevisiae deletion strains, locus YFR010W, strain ubp6, stronger effect = lower value 0.971 | S. cerevisiae deletion strains, locus YGL167C, strain pmr1, stronger effect = lower value 0.984 | S. cerevisiae deletion strains, locus YGL173C, strain kem1, stronger effect = lower value 0.957 | S. cerevisiae deletion strains, locus YGL227W, strain vid30, stronger effect = lower value 0.959 | S. cerevisiae deletion strains, locus YGL240W, strain doc1, stronger effect = lower value 0.963 | S. cerevisiae deletion strains, locus YGL253W, strain hxk2, stronger effect = lower value 0.998 | S. cerevisiae deletion strains, locus YHR013C, strain ard1, stronger effect = lower value 0.972 | S. cerevisiae deletion strains, locus YHR027C, strain rpn1, stronger effect = lower value 0.959 | [1] 0.971 | S. cerevisiae deletion strains, locus YHR079C, strain IRE1, stronger effect = lower value 0.961 | S. cerevisiae deletion strains, locus YHR142W, strain chs7, stronger effect = lower value 0.976 | S. cerevisiae deletion strains, locus YJL092W, strain hpr5, stronger effect = lower value 0.982 | S. cerevisiae deletion strains, locus YJL095W, strain BCK1 (second series), stronger effect = lower value 0.979 | S. cerevisiae deletion strains, locus YJL095W, strain BCK1, stronger effect = lower value 0.974 | S. cerevisiae deletion strains, locus YJL115W, strain asf1, stronger effect = lower value 0.96 | S. cerevisiae deletion strains, locus YJL129C, strain trk1, stronger effect = lower value 0.996 | S. cerevisiae deletion strains, locus YJL154C, strain vps35, stronger effect = lower value 0.964 | S. cerevisiae deletion strains, locus YJL164C, strain tpk1, stronger effect = lower value 0.992 | S. cerevisiae deletion strains, locus YJL166W, strain qcr8, stronger effect = lower value 0.978 | [2] 0.982 | S. cerevisiae deletion strains, locus YJR066W, strain TOR1, stronger effect = lower value 0.928 | S. cerevisiae deletion strains, locus YKL160W, strain elf1, stronger effect = lower value 0.991 | S. cerevisiae deletion strains, locus YKR026C, strain gcn3, stronger effect = lower value 0.976 | S. cerevisiae deletion strains, locus YKR091W, strain srl3, stronger effect = lower value 0.986 | S. cerevisiae deletion strains, locus YLL001W, strain dnm1, stronger effect = lower value 0.991 | S. cerevisiae deletion strains, locus YLL026W, stronger effect = lower value 0.951 | S. cerevisiae deletion strains, locus YLL041C, strain sdh2, stronger effect = lower value 0.982 | S. cerevisiae deletion strains, locus YLR027C, strain aat2, stronger effect = lower value 0.948 | S. cerevisiae deletion strains, locus YLR113W, strain HOG1, stronger effect = lower value 0.973 | S. cerevisiae deletion strains, locus YLR221C, strain rsa3, stronger effect = lower value 0.974 | S. cerevisiae deletion strains, locus YLR258W, strain gsy2, stronger effect = lower value 0.984 | S. cerevisiae deletion strains, locus YLR262C, strain YPT6 (second series), stronger effect = lower value 0.965 | S. cerevisiae deletion strains, locus YLR320W, strain mms22, stronger effect = lower value 1 | S. cerevisiae deletion strains, locus YLR342W, strain FKS1, stronger effect = lower value 0.983 | S. cerevisiae deletion strains, locus YLR357W, strain rsc2, stronger effect = lower value 0.979 | S. cerevisiae deletion strains, locus YLR370C, strain arc18, stronger effect = lower value 0.986 | S. cerevisiae deletion strains, locus YLR384C, strain iki3, stronger effect = lower value 0.987 | S. cerevisiae deletion strains, locus YML120C, strain ndi1, stronger effect = lower value 0.982 | S. cerevisiae deletion strains, locus YMR058W, strain fet3, stronger effect = lower value 0.979 | S. cerevisiae deletion strains, locus YMR125W, strain sto1, stronger effect = lower value 0.963 | S. cerevisiae deletion strains, locus YMR129W, stronger effect = lower value 0.99 | S. cerevisiae deletion strains, locus YMR205C, strain PFK2, stronger effect = lower value 0.962 | S. cerevisiae deletion strains, locus YMR231W, strain pep5, stronger effect = lower value 0.978 | S. cerevisiae deletion strains, locus YNL071W, strain lat1, stronger effect = lower value 0.975 | S. cerevisiae deletion strains, locus YNL183C, strain NPR1, stronger effect = lower value 0.949 | S. cerevisiae deletion strains, locus YNL209W, strain ssb2, stronger effect = lower value 0.979 | S. cerevisiae deletion strains, locus YNL248C, strain rpa49, stronger effect = lower value 0.973 | S. cerevisiae deletion strains, locus YNL322C, strain KRE1 (second series), stronger effect = lower value 0.98 | S. cerevisiae deletion strains, locus YNR049C, strain mso1, stronger effect = lower value 0.966 | S. cerevisiae deletion strains, locus YOR001W, strain rrp6, stronger effect = lower value 0.983 | S. cerevisiae deletion strains, locus YOR070C, strain gyp1, stronger effect = lower value 0.983 | S. cerevisiae deletion strains, locus YOR080W, strain dia2, stronger effect = lower value 0.978 | S. cerevisiae deletion strains, locus YOR083W, strain WHI5, stronger effect = lower value 0.986 | S. cerevisiae deletion strains, locus YOR106W, strain vam3, stronger effect = lower value 0.986 | S. cerevisiae deletion strains, locus YOR231W, strain MKK1, stronger effect = lower value 0.975 | S. cerevisiae deletion strains, locus YOR265W, strain rbl2, stronger effect = lower value 0.983 | S. cerevisiae deletion strains, locus YOR270C, strain vph1, stronger effect = lower value 0.978 | S. cerevisiae deletion strains, locus YOR290C, strain snf2, stronger effect = lower value 0.996 | S. cerevisiae deletion strains, locus YPL051W, strain arl3, stronger effect = lower value 0.999 | S. cerevisiae deletion strains, locus YPL078C, strain atp4, stronger effect = lower value 0.98 | S. cerevisiae deletion strains, locus YPL106C, strain sse1, stronger effect = lower value 0.927 | S. cerevisiae deletion strains, locus YPL240C, strain hsp82, stronger effect = lower value 0.978 | S. cerevisiae deletion strains, locus YPL256C, strain CLN2, stronger effect = lower value 0.992
